In article PMC12820563, “FoxP3 forms a head-to-head dimer in vivo and stabilizes its multimerization on adjacent microsatellites”:
The full ranking holds about 16,000 sequences; the median of “rpm ratio (pull-down/input)” is about 0.5, and the highest 2% start at about 5.5. The full list was thinned out, with the highest values kept by preference.

The sequences below were run against T1, MBP-FoxP3dN (Mus musculus, UniProt Q99JB6 188-423) (assay: PD-seq (MBP pull-down with sequencing); 20 mM Tris-HCl pH 7.5, 100 mM NaCl, 1.5 mM MgCl2, 0.4 uM protein, 0.1 uM dsDNA library, 30 min, room temperature, amylose pull-down; high values mean tight binding). Conditions: protein: recombinant; tags: His6-MBP; chain copies: 2; dsDNA, one strand shown.
T1 sequence: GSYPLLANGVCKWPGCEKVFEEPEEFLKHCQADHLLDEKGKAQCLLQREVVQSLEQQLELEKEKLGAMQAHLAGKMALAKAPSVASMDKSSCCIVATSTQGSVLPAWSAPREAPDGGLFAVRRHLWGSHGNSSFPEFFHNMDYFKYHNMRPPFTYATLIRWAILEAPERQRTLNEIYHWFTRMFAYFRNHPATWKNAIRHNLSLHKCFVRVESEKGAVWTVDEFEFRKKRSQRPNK
Outline: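 Amylose resin was used to capture complexes formed during 30 min at room temperature in Tris pH 7.5 buffer with NaCl and MgCl2 between 0.4 µM His6-MBP-tagged mouse FoxP3 or FoxP1 fragment lacking the N-terminus, expressed in E. coli, and 0.1 µM Klenow-filled double-stranded degenerate DNA library. After three washes, the DNA was released with proteinase K, barcoded by PCR and sequenced on Illumina. Binding is pooled-replicate reads-per-million enrichment, pull-down over input.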

Sequence	binding signal
GATGATTGTTCTCCCAGCTGATGAATTGTTTTACTCGAGTAAACAAATTTTCCTAATCTTTCTGTTCAAGCGCCATCTAC	1.55 RPM ratio (pull-down/input)
GATGATTGTTCTCCCAGCTGATGAATTGTTGTCCTCGAGTAAACAAATTTTCCTAATCTTTCTGTTCAAGCGCCATCTAC	5.63 RPM ratio (pull-down/input)
GATGATTGTTCTCCCAGCTGATGAATTTTGGCATTCGAGTAAACAAATTTTCCTAATCTTTCTGTTCAAGCGCCATCTAC	5.56 RPM ratio (pull-down/input)
GATGATTGTTCTCCCAGCTGATGAATTACAGCATTCGAGTAAACAAATTTTCCTAATCTTTCTGTTCAAGCGCCATCTAC	5.18 RPM ratio (pull-down/input)
GATGATTGTTCTCCCAGCTGATGAATTGCGGGGGTCGAGTAAACAAATTTTCCTAATCTTTCTGTTCAAGCGCCATCTAC	0.984 RPM ratio (pull-down/input)
GATGATTGTTCTCCCAGCTGATGAATTAGGATGGTCGAGTAAACAAATTTTCCTAATCTTTCTGTTCAAGCGCCATCTAC	0.492 RPM ratio (pull-down/input)
GATGATTGTTCTCCCAGCTGATGAATTCCCATGGTCGAGTAAACAAATTTTCCTAATCTTTCTGTTCAAGCGCCATCTAC	0.262 RPM ratio (pull-down/input)
GATGATTGTTCTCCCAGCTGATGAATTGGGTGAGTCGAGTAAACAAATTTTCCTAATCTTTCTGTTCAAGCGCCATCTAC	0.443 RPM ratio (pull-down/input)
GATGATTGTTCTCCCAGCTGATGAATTAACGCATTCGAGTAAACAAATTTTCCTAATCTTTCTGTTCAAGCGCCATCTAC	6.02 RPM ratio (pull-down/input)
GATGATTGTTCTCCCAGCTGATGAATTTATGTTGTCGAGTAAACAAATTTTCCTAATCTTTCTGTTCAAGCGCCATCTAC	4.93 RPM ratio (pull-down/input)
GATGATTGTTCTCCCAGCTGATGAATTGCTAACTTCGAGTAAACAAATTTTCCTAATCTTTCTGTTCAAGCGCCATCTAC	0.723 RPM ratio (pull-down/input)
GATGATTGTTCTCCCAGCTGATGAATTCCGTGCCTCGAGTAAACAAATTTTCCTAATCTTTCTGTTCAAGCGCCATCTAC	0.796 RPM ratio (pull-down/input)
GATGATTGTTCTCCCAGCTGATGAATTCGACAGGTCGAGTAAACAAATTTTCCTAATCTTTCTGTTCAAGCGCCATCTAC	0.284 RPM ratio (pull-down/input)
GATGATTGTTCTCCCAGCTGATGAATTACGCGCCTCGAGTAAACAAATTTTCCTAATCTTTCTGTTCAAGCGCCATCTAC	1.67 RPM ratio (pull-down/input)
GATGATTGTTCTCCCAGCTGATGAATTTCTTATGTCGAGTAAACAAATTTTCCTAATCTTTCTGTTCAAGCGCCATCTAC	0.657 RPM ratio (pull-down/input)
GATGATTGTTCTCCCAGCTGATGAATTGTTTATGTCGAGTAAACAAATTTTCCTAATCTTTCTGTTCAAGCGCCATCTAC	7 RPM ratio (pull-down/input)
GATGATTGTTCTCCCAGCTGATGAATTACAGCCGTCGAGTAAACAAATTTTCCTAATCTTTCTGTTCAAGCGCCATCTAC	0.412 RPM ratio (pull-down/input)
GATGATTGTTCTCCCAGCTGATGAATTAGAAGGATCGAGTAAACAAATTTTCCTAATCTTTCTGTTCAAGCGCCATCTAC	0.225 RPM ratio (pull-down/input)
GATGATTGTTCTCCCAGCTGATGAATTTGTTGACTCGAGTAAACAAATTTTCCTAATCTTTCTGTTCAAGCGCCATCTAC	7.34 RPM ratio (pull-down/input)
GATGATTGTTCTCCCAGCTGATGAATTGCGAATCTCGAGTAAACAAATTTTCCTAATCTTTCTGTTCAAGCGCCATCTAC	2.16 RPM ratio (pull-down/input)
GATGATTGTTCTCCCAGCTGATGAATTGCTTCTGTCGAGTAAACAAATTTTCCTAATCTTTCTGTTCAAGCGCCATCTAC	0.468 RPM ratio (pull-down/input)
GATGATTGTTCTCCCAGCTGATGAATTTTGACCATCGAGTAAACAAATTTTCCTAATCTTTCTGTTCAAGCGCCATCTAC	0.551 RPM ratio (pull-down/input)
GATGATTGTTCTCCCAGCTGATGAATTGCCTTTTTCGAGTAAACAAATTTTCCTAATCTTTCTGTTCAAGCGCCATCTAC	1.02 RPM ratio (pull-down/input)
GATGATTGTTCTCCCAGCTGATGAATTATGAAACTCGAGTAAACAAATTTTCCTAATCTTTCTGTTCAAGCGCCATCTAC	0.828 RPM ratio (pull-down/input)
